Experiment [1] is described as follows: U-118MG Cancer Cell Toxicity qHTS against the NCATS CANVASS Library (AID 1347351). The procedure, abridged:
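1000 cells/well seeded and rested 4 h at 37 °C before pin transfer of compounds in an 11-pnt series. Exposure 72 h at 37 °C/5% CO2; viability by CellTiter-Glo luminescence after 15 min at room temperature.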
Background: In qHTS, concentration-response curves come from the screen itself.

Experiment [2] in a line: HPAF-II 24hr Apoptosis Induction qHTS against the NCATS CANVASS Library (AID 1347356). A digest of the protocol:
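Apoptosis induction in HPAF-II pancreatic cancer cells is measured as caspase-3/7 luminescence after a 24-hour exposure to compounds.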

Experiment [3] in a line: HEK293 18hr Apoptosis Induction qHTS against the NCATS CANVASS Library (AID 1347357). A digest of the protocol: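 Natural products applied to HEK293 for 18 hr; Caspase-Glo 3/7 readout.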
Experiment [4] in a line: HPAF-II 18hr Apoptosis Induction qHTS against the NCATS CANVASS Library (AID 1347360). The procedure, abridged: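 Luminescent DEVD-substrate signal, proportional to caspase activity, is measured in HPAF-II cells after 18-hour treatment across a concentration series; doxorubicin serves as control.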
Experiment [5] is described as follows: HEK293 12hr Apoptosis Induction qHTS against the NCATS CANVASS Library (AID 1347361). A digest of the protocol: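 Luminescent caspase-3/7 signal, proportional to enzyme activity, was recorded from HEK293 cultures in DMEM + 10% FBS treated for 12 hours with titrated natural products (11 points). Doxorubicin (0.1nM - 4uM) served as control.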
For experiment [6], the system named is NAD(P)H diaphorase (Clostridium kluyveri). Briefly: Diaphorse counterscreen qHTS: Assay Interference Panel against the NCATS CANVASS Library (AID 1347362). The procedure, abridged: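 Clostridium kluyveri diaphorase in PBS + 0.01% Tween-20 preincubated 15 min with compounds. Resazurin and NADH then added for 5 min at room temperature in the dark; resorufin fluorescence read (ex 525, em 598).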
(The purpose of a counterscreen is to sort out artefacts and off-target activity.)

Experiment [7] in a line: KB-3-1 Cancer Cell Toxicity qHTS against the NCATS CANVASS Library (AID 1347366). Also: nearly all actives have a fitted effect of over 75% in size. A digest of the protocol: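 Cytotoxicity toward KB-3-1 cells (500/well, DMEM + 10% FBS) was scored by CellTiter-Glo luminescence following 72 hr exposure at 37C, with bortezomib titrated as control.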
Experiment [8] is described as follows: MCF7 Cancer Cell Toxicity qHTS against the NCATS CANVASS Library (AID 1347369). The procedure, abridged:
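This 72 hr qHTS scored MCF7 viability by CellTiterGlo luminescence, with 500 cells/well; bortezomib titration ran as control.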

Experiment [9] is described as follows: qHTS for ATAD5 Antagonist screened against the NCATS CANVASS Library (AID 1347370).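 Also: HEK293T cells carrying an ATAD5 luciferase reporter co-treated with 10 µM 5-fluorouridine; series mostly up to about 46 µM; nearly all actives have a fitted effect of over 65% in size.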 The procedure, abridged: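 HEK293T cells with a stably integrated ATAD5-controlled luciferase reporter were exposed to compounds (11-pt) alongside 10 uM 5-fluorouridine as ATAD5 stabilizer for 16hr at 37C. Viability was read by CellTiter-Fluor fluorescence, then ATAD5 by luminescence.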

A short description of experiment [10]: J3T Cancer Cell Toxicity qHTS against the NCATS CANVASS Library (AID 1347371). Also: potency is read from the fitted curve at half-maximal effect. A digest of the protocol:
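Viability of the J3T glioma line from dog is scored by ATP luminescence after a 72 hr incubation with natural products.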

Experiment [11] addresses Nuclear receptor subfamily 1 group I member 3 (Homo sapiens) (UniProt Q14994). Kind of experiment: qHTS for Constitutive Androstane Receptor (CAR) Antagonist screened against the NCATS CANVASS Library (AID 1347372).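 Also: cells stimulated with 50 nM CITCO agonist so inhibition reflects antagonism; series mostly up to about 46 µM.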 A digest of the protocol:
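HepG2 cells stably carrying hCAR and CYP2B6-2.2kb luciferase reporter, 2500 cells/well, compound with 50 nM CITCO agonist for 24hr at 37C. ONE-Glo luminescence measured CAR activity; CellTiter-Fluor read viability.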

Experiment [12] shares this target. Kind of experiment: qHTS for Constitutive Androstane Receptor (CAR) Agonist screened against the NCATS CANVASS Library (AID 1347373).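 Also: every well also contained 1.5 µM PK11195 alongside the test compound.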 The procedure, abridged: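 CAR agonism is scored as CYP2B6-promoter luciferase induction in a double-stable transfected HepG2 line, where 1.5uM PK11195 is included in each well. Compounds were tested over a 24hr exposure.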
Experiment [13] in a line: 10-beta competent E. coli microbial cell viability qHTS against the NCATS CANVASS Library (AID 1347376). Also: series mostly up to about 46 µM. The procedure, abridged:
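Cytotoxicity toward competent E. coli is scored from cellular ATP content via BacTiter-Glo luminescence following overnight compound exposure at 37C, 5% CO2.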

Experiment [14] can be described thus: qHTS for H2AX Agonists against the NCATS CANVASS Library (AID 1347378).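 Also: phospho-H2AX S139 level in CHO-K1 lysates by TR-FRET emission ratio.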 The procedure, abridged: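 Signal is the 665/620 nm emission ratio from europium cryptate and d2 antibody pair, rising with S139-phosphorylated H2AX. CHO-K1 cells saw test agents for 3 hr at 37C; detection ran 24 hr at room temperature.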
Experiment [15] is described as follows: qHTS for Inflammasome Signaling Inhibitors: IL-1-beta AlphaLISA screen against the NCATS CANVASS Library (AID 1347379).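 Also: human THP-1 cells primed with LPS then triggered with ATP.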 The procedure, abridged:
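Human THP-1 cells were pretreated 1 hr at 37 °C with compounds (up to 57.5 uM final), then stimulated with LPS (250 ng/mL final) and ATP (1.25 mM final). Secreted IL-1B was read by AlphaLISA after 16 hr.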

Experiment [16] in a line: Cytotoxicity qHTS for assessment of Hepg2 cells membrane integrity screened against the NCATS CANVASS Library (AID 1347387). The procedure, abridged: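 Fluorescence proportional to lysed-cell number, from LDH leaking out of HepG2 cells exposed 5 hr at 37C to 0.59 nM - 46 uM compound (11-point qHTS), is measured after 10 min with CytoTox-ONE.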
Experiment [17] can be described thus: Secretion counterscreen for inhibitors of the SERCaMP assay screened against the NCATS CANVASS Library (AID 1347390).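 Also: light from luciferase secreted into medium read as a measure of general secretion; series mostly up to about 77 µM.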 A digest of the protocol: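 Natural products are titrated in an 11-point series up to 77 uM onto SH-SY5Y-GLuc STOP cells for 20 h. Secreted reporter activity is measured as coelenterazine-driven luminescence, with Brefeldin A on each plate.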

Experiment [18] is described as follows: Vero-766 cells viability qHTS against the NCATS CANVASS Library: Counterscreen for Zika virus inhibition assay (AID 1347394). Also: series mostly up to about 46 µM; nearly all actives have a fitted effect of over 60% in size. The procedure, abridged: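 Counterscreen for toxicity: Vero 766 cells exposed 72 h to an 11-point compound series, viability by CellTiter-Glo.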
A short description of experiment [19]: Viability qHTS for inhibitors of the SERCaMP assay screened against the NCATS CANVASS Library (AID 1347400). Also: series mostly up to about 92 µM; nearly all actives have a fitted effect of over 70% in size. The procedure, abridged:
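Cytotoxicity counter-screen: ATP content (CellTiter-Glo luminescence) of SH-SY5Y-GLuc SERCaMP MJH297 cells after 48 h at 37C with compounds in an 11-point qHTS series.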

The nature of experiment [20]: Redox Reaction Profiling qHTS: Assay Interference Panel against the NCATS CANVASS Library (AID 1347401). A digest of the protocol: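 Compounds in 11-point series incubated with 5 uM resazurin and 200 uM DTT in 50 mM HEPES pH 7.3, 50 mM NaCl. Resorufin fluorescence (Ex 525/Em 598) read before and after 15 min in the dark.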

The record followed here is PubChem BioAssay (NCATS).

Inconclusive results are not listed. Active and inactive are the calls of the source. Calls follow the shape of the dose curve; as a rule, active = well fitted curve in the direction sought with a large enough effect; inconclusive = small, poorly fitted or top-dose-only effect, or another doubt; inactive = no such curve, though single readings can be large; an effect the other way counts as inactive or inconclusive.

Chain of Nuclear receptor subfamily 1 group I member 3 (Homo sapiens) (Q14994 whole entry, looked up): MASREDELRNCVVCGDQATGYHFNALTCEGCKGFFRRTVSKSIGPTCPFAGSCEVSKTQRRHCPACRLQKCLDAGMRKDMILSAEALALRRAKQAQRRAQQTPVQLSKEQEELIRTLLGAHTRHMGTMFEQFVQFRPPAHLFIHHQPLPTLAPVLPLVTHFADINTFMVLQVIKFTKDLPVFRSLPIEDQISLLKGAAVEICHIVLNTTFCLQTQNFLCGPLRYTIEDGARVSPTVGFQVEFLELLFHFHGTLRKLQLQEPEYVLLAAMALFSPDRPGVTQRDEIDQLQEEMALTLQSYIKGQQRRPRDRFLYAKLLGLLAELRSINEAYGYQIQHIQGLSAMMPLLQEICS

`O=C1CC(c2ccc(O)cc2)Oc2cc(O)ccc21` (stereo unspecified): the Potency entry in experiment [1], in experiment [3], in [4], in experiment [6], in experiment [7] and in experiment [8] was “inactive” each time. Further, the Potency entry in [9], in experiment [10], in experiment [11], in experiment [12], in experiment [14] and in experiment [15] was “inactive” in each case. In addition, the Potency result in experiment [17], in experiment [18], in [19] and in experiment [20] was “inactive” each time. Also, the compound was called inactive in [2], in [5], in experiment [13] and in [16].

As to `C=C1C[C@]23C=CC(=O)[C@@](C)(CCCC(C)C(=O)N[C@@H](CO)C(=O)O)[C@@H]2C[C@@H]1CC3` (stereo partly specified), the result in experiment [2], in experiment [5], in experiment [13] and in [16] was inactive. The Potency result in experiment [3], in experiment [4], in experiment [6], in experiment [7], in experiment [8] and in experiment [9] was “inactive” in each case. Besides, the Potency result in experiment [10], in experiment [11], in experiment [12], in experiment [14], in experiment [15] and in experiment [17] was “inactive” in each case. The Potency result in [18], in experiment [19] and in [20] was “inactive” throughout.

`C[C@@]12CCC[C@@](C)(C(=O)OP(=O)(O)OC[C@H]3O[C@@H](n4cnc5c(N)ncnc54)[C@H](O)[C@@H]3O)[C@H]1C[C@@H](O)[C@@]13C[C@@H](CC[C@@H]21)[C@](C)(O)C3`: the Potency entry in experiment [1], in experiment [3], in [4], in [6], in [7] and in experiment [8] was “inactive” in each case. In addition, the Potency result in experiment [9], in [11], in experiment [12], in [15], in [17] and in experiment [18] was “inactive” throughout. Also, the Potency entry in experiment [19] is “inactive”. For the same compound, the call in experiment [2], in [5], in experiment [13] and in experiment [16] was inactive. Moreover, the Potency in experiment [10] was 16.6 µM (active).

Turning to `C=C[C@]1(C)CC[C@@H]([C@H](C)C(=O)CC=C(C)C)O1`, the Potency result in experiment [1], in experiment [3], in [4], in experiment [6], in [7] and in experiment [8] was “inactive” in each case. In addition, the Potency result in [9], in experiment [10], in experiment [11], in experiment [12], in experiment [14] and in experiment [15] was “inactive” each time. Also, the Potency entry in experiment [17], in [18], in [19] and in experiment [20] was “inactive” each time. Besides, the call in experiment [2], in experiment [5], in experiment [13] and in experiment [16] was inactive.

As to `COC1C(C)OC(OCC23C[C@@H]4[C@H](C)CC[C@H]4C4(C=O)CC2C=C(C(C)C)C34C(=O)O)[C@@H](O)[C@H]1O` (stereo partly specified), the Potency result in experiment [1], in experiment [3], in [4], in [6], in experiment [7] and in experiment [8] was “inactive” in each case. The Potency entry in [9], in experiment [10], in [11], in experiment [12], in experiment [14] and in [15] was “inactive” each time. For the same compound, the Potency result in experiment [17], in experiment [18], in experiment [19] and in [20] was “inactive” throughout. Moreover, the compound was classed as inactive in experiment [2], in experiment [5], in experiment [13] and in experiment [16].

`C[C@@]12C[C@@H](C[C@@H]3C(=O)O[C@@H](c4ccoc4)[C@H](OC(=O)c4ccccc4)[C@@H]31)OC2=O`: the Potency entry in experiment [1], in experiment [3], in experiment [4], in experiment [6], in experiment [7] and in experiment [8] was “inactive” in each case. Moreover, the Potency entry in [9], in [10], in [11], in [12], in experiment [14] and in [15] was “inactive” in each case. Further, the Potency entry in experiment [17], in [19] and in experiment [20] was “inactive” in each case. Besides, the compound was classed as inactive in experiment [2], in experiment [5], in [13] and in [16].
